From PubChem BioAssay
This is one part of a sample in which hits are shown more often than they occur.
HT1080 IDH1KD tx = kills HT-1080 cells with IDH1 knockdown; Potency, µM (series often up to 46.1 µM), inactives show at the top dose activity, negative = toxicity, hits mostly cytotoxic; actives 2% (n = 360,000); HT-1080 IDH1 knockdown viability, ATP luminescence, 48 h; AID 686971;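 note: potency is the fitted concentration of half-maximal effect; 0% = DMSO wells and -100% = cell-free medium wells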
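Cytotoxicity counter-line: IDH1KD HT-1080, 48 h, CellTiter-Glo. Curves classed by r2, magnitude and activity.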
IL1B secr inh = inhibitors of inflammasome signaling (IL-1 beta secretion) | actives 4.7% (n = 360,000) | activity change, % at 57.5 µM | THP-1 LPS/ATP IL-1B secretion, AlphaLISA, 16 h; stronger effect = lower value; in the data active = activity change below about -50%; inconclusive = mostly about -30% to -49%
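Secreted IL-1B measured by AlphaLISA bead assay after 16 h compound exposure of THP-1 cells; compounds (final up to 57.5 uM) added 1 h before LPS (250 ng/mL) and ATP (1.25 mM) stimulation; lower signal means less secretion.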
TDP1 cell CPT = growth inhibition of DT40 Tdp1-/-;hTDP1 cells with camptothecin (screen for TDP1 inhibitors). chicken DT40 Tdp1-/-;hTDP1 cells + 20 nM CPT, ATP luminescence, 48 h. Potency, µM (highest dose often 46.2 µM), without a hit: at the highest dose activity change, negative = growth inhibition, hits mostly inhibitors. actives 12% (n = 420,000). AID 686979; note: potency is the fitted concentration of half-maximal effect; nearly all actives have a fitted effect of over 55% in size
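Chicken DT40 Tdp1-/- cells stably complemented with human TDP1 were seeded at 400 cells/well in medium containing 20 nM camptothecin, exposed to pin-transferred compounds, and grown at 37 °C for at least 48 hr. Viability was read as ATP luminescence.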
TDP1 cell noCPT = qHTS for Inhibitors of human tyrosyl-DNA phosphodiesterase 1 (TDP1): qHTS in cells in absence of CPT; Potency, µM (series often up to 46.2 µM), for the others: at the top dose activity change, negative = growth inhibition, actives largely listed as inhibitors; actives 15% (n = 420,000); DT40 Tdp1-/- hTDP1 cells, no CPT, ATP luminescence, 48 h; note: potency is the fitted concentration of half-maximal effect; nearly all actives have a fitted effect of over 55% in size
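Chicken DT40 Tdp1-/- cells complemented with human TDP1, screened without camptothecin (DMSO vehicle only), 400 cells/well. Compounds pin-transferred, cells incubated at 37 °C for at least 48 hr. Growth read as ATP-dependent luminescence (CellTiter-Glo, 30 min at RT).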
HT1080NT lethal = kills 2HG-producing HT-1080-NT fibrosarcoma cells; HT-1080-NT fibrosarcoma viability, CellTiter-Glo ATP luminescence, 48 h; Potency, µM (doses to about 46.1 µM), inactives show at the top dose activity, negative = less viability, actives largely listed as cytotoxic; actives 1.6% (n = 360,000); AID 686970;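 note: NT is the 2HG producing partner of a matched IDH1 knockdown line; potency is the fitted concentration of half-maximal effect; 0% = DMSO-treated cells and -100% = media-only wells without cells; nearly all actives have a fitted effect of over 55% in size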
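Fibrosarcoma NT cells, 750 per well in 5% FBS RPMI, were exposed to compound for 48 hours. Viability: CellTiter-Glo luminescence.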
ALOX12 inh = ALOX12 (human) lipoxygenase inhibition | Potency, µM (doses to about 108 µM), inactives show at the top dose activity change, negative = inhibition, usual class: inhibitors | purified 12hLO, xylenol orange hydroperoxide absorbance | AID 1671190 | actives 1.1% (n = 580,000) | P18054; note: potency is the fitted concentration of half-maximal effect
Target sequence (P18054 whole entry, looked up): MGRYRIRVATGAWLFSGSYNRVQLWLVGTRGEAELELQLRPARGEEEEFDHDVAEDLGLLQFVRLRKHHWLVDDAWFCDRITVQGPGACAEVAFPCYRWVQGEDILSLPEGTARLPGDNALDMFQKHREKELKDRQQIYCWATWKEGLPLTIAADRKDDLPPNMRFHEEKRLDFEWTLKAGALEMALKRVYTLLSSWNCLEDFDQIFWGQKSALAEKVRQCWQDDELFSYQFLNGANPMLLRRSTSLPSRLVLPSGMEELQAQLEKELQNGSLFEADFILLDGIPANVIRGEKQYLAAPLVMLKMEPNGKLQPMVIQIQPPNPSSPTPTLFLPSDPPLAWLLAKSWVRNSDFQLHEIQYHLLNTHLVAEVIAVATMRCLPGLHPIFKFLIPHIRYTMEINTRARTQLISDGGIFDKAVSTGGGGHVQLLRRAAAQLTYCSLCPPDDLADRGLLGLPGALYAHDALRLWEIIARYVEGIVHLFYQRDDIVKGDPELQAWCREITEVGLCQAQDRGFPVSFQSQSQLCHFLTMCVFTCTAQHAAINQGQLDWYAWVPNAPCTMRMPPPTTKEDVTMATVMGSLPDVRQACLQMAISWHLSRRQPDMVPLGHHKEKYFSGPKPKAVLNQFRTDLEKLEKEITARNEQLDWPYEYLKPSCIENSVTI
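Purified human 12hLO (150 nM final) in 25 mM Hepes, 0.01% Triton X-100, pH 7.0 was preincubated 15 min at room temperature with compound. Then 40 uM arachidonic acid was added, 30 min. Hydroperoxide was read by Fe-XO absorbance ratio 573/405 nm.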
Active calls of the source: *. Unless noted, calls come from the whole dose curve; as a rule, active = well fitted curve in the direction sought with a large enough effect; inconclusive = small, poorly fitted or top-dose-only effect, or another doubt; inactive = no such curve, though single readings can be large; an effect the other way counts as inactive or inconclusive. Unless noted, % is set by controls: 0 for no effect and ±100 for the full control effect.

For O=C(NCCN1CCC(n2c(=O)[nH]c3ccccc32)CC1)c1cccnc1Cl the results were HT1080 IDH1KD tx 12%, IL1B secr inh inconclusive, TDP1 cell CPT inconclusive, TDP1 cell noCPT -28%, HT1080NT lethal 15% and ALOX12 inh -2%.
`O=C(NCC1CCCO1)c1ccc2c(=O)n(CC3CCCO3)c(SCC(=O)N3CCCC3)nc2c1` (stereo not drawn) gave HT1080 IDH1KD tx 6%, IL1B secr inh 16, TDP1 cell CPT -7%, TDP1 cell noCPT 0.23µM*, HT1080NT lethal 0% and ALOX12 inh -8%.
CCCn1nc(C(=O)OCC(=O)N2CCCC2)c2ccccc2c1=O was read as ALOX12 inh 14%.
`Cc1ccsc1C(=O)N1CCC(n2nccc2NC(=O)c2cccc(F)c2)CC1` gave ALOX12 inh -16%.
COc1ccccc1NS(=O)(=O)c1ccc2oc(SCC(C)=O)nc2c1 was read as HT1080 IDH1KD tx -15%, IL1B secr inh 16, TDP1 cell CPT -6%, TDP1 cell noCPT inconclusive, HT1080NT lethal -3% and ALOX12 inh 12%.
For O=C(CN(Cc1ccco1)Cc1ccco1)Nc1cc(S(=O)(=O)N2CCCCC2)ccc1Cl the results were HT1080 IDH1KD tx inconclusive, IL1B secr inh -26, TDP1 cell CPT 13µM*, TDP1 cell noCPT 12µM*, HT1080NT lethal -7% and ALOX12 inh 2%.
CCN(CC)c1ncccc1CNC(=O)C1CCOC1 (stereo not drawn) was read as ALOX12 inh 116%.
`COc1cccc(C2=NS(=O)(=O)N(C)C(C(=O)NC3CCCC3)=C2)c1` gave ALOX12 inh -23%.
`COc1ccc(C(=O)/C=C2/C(=O)Nc3ccccc32)cc1` gave HT1080 IDH1KD tx inconclusive, IL1B secr inh inconclusive, TDP1 cell CPT 9.2µM*, TDP1 cell noCPT 4.1µM*, HT1080NT lethal inconclusive and ALOX12 inh -27%.
For COc1ccc(OC)c(S(=O)(=O)NCC(c2ccc(F)cc2)N2CCN(C)CC2)c1 (stereo not drawn) the results were HT1080 IDH1KD tx -1%, IL1B secr inh -8, TDP1 cell CPT -6%, TDP1 cell noCPT -15%, HT1080NT lethal -19% and ALOX12 inh 0%.
`O=C(COc1ccccc1)N1CCC2(CC1)NC(=O)N(c1cccc(F)c1)N2` gave ALOX12 inh 2.8µM*.
CC(C)(C)OC(=O)NCCC(=O)NC1CCCC1 was read as ALOX12 inh 19%.
For COc1ccc(C)cc1NC(=O)CSc1ccc(-c2ccccn2)nn1 the results were HT1080 IDH1KD tx inconclusive, IL1B secr inh inactive, TDP1 cell CPT inconclusive, TDP1 cell noCPT 21µM*, HT1080NT lethal -14% and ALOX12 inh 24%.
For CN(C)CCCNC(=O)Cn1c(-c2ccccc2)cc2ccccc21 the results were ALOX12 inh -5%.
Screening C/C(=N\Nc1cc(N2CCOCC2)ncn1)c1ccccc1 returned HT1080 IDH1KD tx -9%, IL1B secr inh -79*, TDP1 cell CPT 23µM*, TDP1 cell noCPT inconclusive, HT1080NT lethal -9% and ALOX12 inh 29%.
Screening COc1cccc(-c2nnc3sc(NC(=O)C(C)C)nn23)c1 returned ALOX12 inh 5%.
`CCN(CC)S(=O)(=O)c1ccc(N2CCN(S(=O)(=O)c3ccc4c(c3)OCCO4)CC2)nc1` gave HT1080 IDH1KD tx -22%, IL1B secr inh -11, TDP1 cell CPT 21µM*, TDP1 cell noCPT inconclusive, HT1080NT lethal -11% and ALOX12 inh 287%.
